{"source": "paper PMC5540273", "about": "(PLoS ONE, 2017);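 note: KINOMEscan kinase panel screen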"}
{"system": "T1, ERK4", "T1 construct": "gene MAPK4", "details": "concentration: 1 μM,replicates: in singlicate; n = 1", "units": {"%Inh": "%"}}
{"smiles": "COc1ccc(Nc2nccc(N3CCC(NC(=O)c4cccc(C#N)c4)C3)n2)cc1", "note": "(centres unmarked) [GSK1379730]", "%Inh": 0}
{"smiles": "C[C@@H](Oc1cc(-n2cnc3cc(-c4cnn(C)c4)ccc32)sc1C(N)=O)c1ccccc1Cl", "note": "[GSK580432]", "%Inh": 10}
{"smiles": "O=C(Nc1n[nH]c2cc(-c3ccco3)ccc12)C1CC1", "note": "[SB-737447]", "%Inh": 3}
{"smiles": "COC(=O)Nc1nc2cc(Oc3ccc(NC(=O)Nc4cc(C(F)(F)F)ccc4Cl)cc3)ccc2[nH]1.Cl", "note": "[GW697465]", "%Inh": 0}
{"smiles": "Cc1cccc2c(-c3ccncc3)c(-c3ccc(F)cc3)nn12.Cl", "note": "[GW461487]", "%Inh": 15}
{"smiles": "O=c1[nH]cc(-c2ccc(O)cc2)c2sc(-c3ccncc3)cc12", "note": "[GSK1033723]", "%Inh": 1}
{"smiles": "COc1cccc(CNC(=O)NC2CCN(c3ccnc(Nc4cc(OC)c(OC)c(OC)c4)n3)C2)c1", "note": "(centres unmarked) [GSK1379765]", "%Inh": 0}
{"smiles": "COc1cccc(OC)c1C(=O)Nc1cccc(-c2nn3ccccc3c2-c2ccnc(Nc3cccc(F)c3)n2)c1", "note": "[GSK361065]", "%Inh": 9}
{"smiles": "CC(=O)Nc1nc2cnc(Nc3cc(NC(=O)c4cccc(CC(C)(C)C#N)c4)ccc3C)nc2s1", "%Inh": 4}
{"smiles": "CC(C)S(=O)(=O)N1CCN(Cc2ccc3c(c2)nc(NC(=O)c2ccsc2)n3C[C@H](O)c2ccccc2)CC1", "note": "[GW635815]", "%Inh": 0}
{"smiles": "Cc1ccc(Nc2ccnc(Nc3ccc4c(c3)CS(=O)(=O)C4)n2)cc1O.Cl", "note": "[GW579362]", "%Inh": 48}
{"smiles": "Cc1nnc(-c2ccc3occ(-c4ccc(S(C)=O)cc4)c3n2)o1", "note": "(centres unmarked)", "%Inh": 0}
{"smiles": "O=C(Nc1cccc(C(F)(F)F)c1)c1cccc(Oc2ccc3nccn3n2)c1", "%Inh": 2}
{"smiles": "CCCC(=O)Nc1n[nH]c2ncccc12", "note": "[SB-601436]", "%Inh": 0}
{"smiles": "C[C@@H]1CNc2c(sc3ccc4nc(-c5ccc(O)cc5)ccc4c23)C(=O)N1", "%Inh": 13}
{"smiles": "COC(=O)c1cccc(NC(=O)NC2CCN(c3ccnc(NCc4ccc(F)cc4)n3)CC2)c1", "note": "[GSK1379860]", "%Inh": 0}
{"smiles": "CC(=O)Nc1ccc(-c2cc3ncnc(SCC(=O)O)c3s2)cc1", "%Inh": 0}
{"smiles": "NC(=O)c1ccc(-c2cc3ncnc(SCC(=O)O)c3s2)cc1", "%Inh": 0}
{"smiles": "C[C@@H]1CCN(C(=O)N2CCCC2)C[C@@H]1N(C)c1ncnc2[nH]ccc12", "%Inh": 10}
{"smiles": "CCn1c(-c2nonc2N)nc2cncc(Br)c21", "note": "[SB-738004]", "%Inh": 19}
{"smiles": "Cc1ccc(CC(=O)N2CCc3cc(-c4cn(C)c5ncnc(N)c45)ccc32)cc1", "note": "[GSK2634758]", "%Inh": 0}
{"smiles": "Nc1nccc(-c2ccc3c(N)n[nH]c3c2)n1", "note": "[GSK1034945]", "%Inh": 8}
{"smiles": "COc1cccc(C2=C(Nc3cccc(Cl)c3)C(=O)NC2=O)c1", "note": "[SB-341556]", "%Inh": 17}
{"smiles": "Cc1n[nH]c2cc(Nc3ccnc(Nc4cccc(CN5CCOCC5)c4)n3)ccc12", "note": "[GW682569]", "%Inh": 22}
{"smiles": "Cl.Cl.NC[C@H](CC1CCCCC1)NC(=O)c1ccc(-c2ccnc3[nH]ccc23)s1", "note": "[GSK1581428]", "%Inh": 0}
{"smiles": "COc1cc2c(Nc3ccc(NC(=O)c4ccccc4)cc3)ncnc2cc1OCCCN1CCOCC1", "note": "[GSK301329]", "%Inh": 0}
{"smiles": "C[C@@H](Oc1cc(-n2cnc3ccc(-c4ccncc4)cc32)sc1C(N)=O)c1ccccc1Cl", "note": "[GSK483724]", "%Inh": 0}
{"smiles": "NC(=O)Nc1sc(-c2ccc(F)cc2)cc1C(N)=O", "note": "[GW789449]", "%Inh": 0}
{"smiles": "CN(c1ccc2c(c1)nc(NCc1ccc(F)cc1)n2C)c1ccnc(Nc2ccc(CS(C)(=O)=O)cc2)n1.Cl", "note": "[GW813244]", "%Inh": 0}
{"smiles": "c1ccc(Oc2ccc(Nc3ccnc4ccc(-c5ccccn5)cc34)cc2)cc1", "note": "[GW407034]", "%Inh": 0}
{"smiles": "CS(=O)c1ccc(-c2coc3ccc(-c4n[nH]c(=O)o4)cc23)cc1", "note": "(centres unmarked)", "%Inh": 0}
{"smiles": "CCN1CCN(CCCC(=O)Nc2n[nH]c3nc(-c4ccc(O)cc4)c(Br)cc23)CC1", "note": "[SB-731579]", "%Inh": 0}
{"smiles": "CC(=O)c1c(-c2ccncc2)[nH]c(-c2ccncc2)c1C", "note": "[GW493036]", "%Inh": 0}
{"smiles": "CSc1nccc(-c2c(-c3ccc(F)cc3)ncn2CCCN2CCOCC2)n1.Cl", "note": "[SB-217146]", "%Inh": 0}
{"smiles": "CN1CCN(CCNc2nc3cc(Oc4ccc(NC(=O)Nc5cc(C(F)(F)F)ccc5F)cc4)ccc3[nH]2)CC1.Cl.Cl", "note": "[GW768504]", "%Inh": 0}
{"smiles": "C[C@@H](Oc1cc(-n2cnc3cc(-c4ccncc4)ccc32)sc1C(N)=O)c1ccccc1Cl", "note": "[GSK479719]", "%Inh": 0}
{"smiles": "O=C(Nc1cccc(Oc2ccc3nccn3n2)c1)Nc1cccc(C(F)(F)F)c1", "%Inh": 1}
{"system": "T2, ERK5", "T2 construct": "gene MAPK7", "details": "concentration: 1 μM,replicates: in singlicate; n = 1", "units": {"%Inh": "%"}}
{"smiles": "COc1ccc(Nc2nccc(N3CCC(NC(=O)c4cccc(C#N)c4)C3)n2)cc1", "note": "(centres unmarked) [GSK1379730]", "%Inh": 0}
{"smiles": "C[C@@H](Oc1cc(-n2cnc3cc(-c4cnn(C)c4)ccc32)sc1C(N)=O)c1ccccc1Cl", "note": "[GSK580432]", "%Inh": 0}
{"smiles": "O=C(Nc1n[nH]c2cc(-c3ccco3)ccc12)C1CC1", "note": "[SB-737447]", "%Inh": 0}
{"smiles": "COC(=O)Nc1nc2cc(Oc3ccc(NC(=O)Nc4cc(C(F)(F)F)ccc4Cl)cc3)ccc2[nH]1.Cl", "note": "[GW697465]", "%Inh": 0}
{"smiles": "Cc1cccc2c(-c3ccncc3)c(-c3ccc(F)cc3)nn12.Cl", "note": "[GW461487]", "%Inh": 0}
{"smiles": "O=c1[nH]cc(-c2ccc(O)cc2)c2sc(-c3ccncc3)cc12", "note": "[GSK1033723]", "%Inh": 0}
{"smiles": "COc1cccc(CNC(=O)NC2CCN(c3ccnc(Nc4cc(OC)c(OC)c(OC)c4)n3)C2)c1", "note": "(centres unmarked) [GSK1379765]", "%Inh": 0}
{"smiles": "COc1cccc(OC)c1C(=O)Nc1cccc(-c2nn3ccccc3c2-c2ccnc(Nc3cccc(F)c3)n2)c1", "note": "[GSK361065]", "%Inh": 2}
{"smiles": "CC(=O)Nc1nc2cnc(Nc3cc(NC(=O)c4cccc(CC(C)(C)C#N)c4)ccc3C)nc2s1", "%Inh": 9}
{"smiles": "CC(C)S(=O)(=O)N1CCN(Cc2ccc3c(c2)nc(NC(=O)c2ccsc2)n3C[C@H](O)c2ccccc2)CC1", "note": "[GW635815]", "%Inh": 0}
{"smiles": "Cc1ccc(Nc2ccnc(Nc3ccc4c(c3)CS(=O)(=O)C4)n2)cc1O.Cl", "note": "[GW579362]", "%Inh": 0}
{"smiles": "Cc1nnc(-c2ccc3occ(-c4ccc(S(C)=O)cc4)c3n2)o1", "note": "(centres unmarked)", "%Inh": 0}
{"smiles": "O=C(Nc1cccc(C(F)(F)F)c1)c1cccc(Oc2ccc3nccn3n2)c1", "%Inh": 22}
{"smiles": "CCCC(=O)Nc1n[nH]c2ncccc12", "note": "[SB-601436]", "%Inh": 0}
{"smiles": "C[C@@H]1CNc2c(sc3ccc4nc(-c5ccc(O)cc5)ccc4c23)C(=O)N1", "%Inh": 8}
{"smiles": "COC(=O)c1cccc(NC(=O)NC2CCN(c3ccnc(NCc4ccc(F)cc4)n3)CC2)c1", "note": "[GSK1379860]", "%Inh": 22}
{"smiles": "CC(=O)Nc1ccc(-c2cc3ncnc(SCC(=O)O)c3s2)cc1", "%Inh": 0}
{"smiles": "NC(=O)c1ccc(-c2cc3ncnc(SCC(=O)O)c3s2)cc1", "%Inh": 0}
{"smiles": "C[C@@H]1CCN(C(=O)N2CCCC2)C[C@@H]1N(C)c1ncnc2[nH]ccc12", "%Inh": 0}
{"smiles": "CCn1c(-c2nonc2N)nc2cncc(Br)c21", "note": "[SB-738004]", "%Inh": 6}
{"smiles": "Cc1ccc(CC(=O)N2CCc3cc(-c4cn(C)c5ncnc(N)c45)ccc32)cc1", "note": "[GSK2634758]", "%Inh": 0}
{"smiles": "Nc1nccc(-c2ccc3c(N)n[nH]c3c2)n1", "note": "[GSK1034945]", "%Inh": 0}
{"smiles": "COc1cccc(C2=C(Nc3cccc(Cl)c3)C(=O)NC2=O)c1", "note": "[SB-341556]", "%Inh": 0}
{"smiles": "Cc1n[nH]c2cc(Nc3ccnc(Nc4cccc(CN5CCOCC5)c4)n3)ccc12", "note": "[GW682569]", "%Inh": 7}
{"smiles": "Cl.Cl.NC[C@H](CC1CCCCC1)NC(=O)c1ccc(-c2ccnc3[nH]ccc23)s1", "note": "[GSK1581428]", "%Inh": 0}
{"smiles": "COc1cc2c(Nc3ccc(NC(=O)c4ccccc4)cc3)ncnc2cc1OCCCN1CCOCC1", "note": "[GSK301329]", "%Inh": 0}
{"smiles": "C[C@@H](Oc1cc(-n2cnc3ccc(-c4ccncc4)cc32)sc1C(N)=O)c1ccccc1Cl", "note": "[GSK483724]", "%Inh": 0}
{"smiles": "NC(=O)Nc1sc(-c2ccc(F)cc2)cc1C(N)=O", "note": "[GW789449]", "%Inh": 10}
{"smiles": "CN(c1ccc2c(c1)nc(NCc1ccc(F)cc1)n2C)c1ccnc(Nc2ccc(CS(C)(=O)=O)cc2)n1.Cl", "note": "[GW813244]", "%Inh": 0}
{"smiles": "c1ccc(Oc2ccc(Nc3ccnc4ccc(-c5ccccn5)cc34)cc2)cc1", "note": "[GW407034]", "%Inh": 0}
{"smiles": "CS(=O)c1ccc(-c2coc3ccc(-c4n[nH]c(=O)o4)cc23)cc1", "note": "(centres unmarked)", "%Inh": 0}
{"smiles": "CCN1CCN(CCCC(=O)Nc2n[nH]c3nc(-c4ccc(O)cc4)c(Br)cc23)CC1", "note": "[SB-731579]", "%Inh": 87}
{"smiles": "CC(=O)c1c(-c2ccncc2)[nH]c(-c2ccncc2)c1C", "note": "[GW493036]", "%Inh": 0}
{"smiles": "CSc1nccc(-c2c(-c3ccc(F)cc3)ncn2CCCN2CCOCC2)n1.Cl", "note": "[SB-217146]", "%Inh": 0}
{"smiles": "CN1CCN(CCNc2nc3cc(Oc4ccc(NC(=O)Nc5cc(C(F)(F)F)ccc5F)cc4)ccc3[nH]2)CC1.Cl.Cl", "note": "[GW768504]", "%Inh": 0}
{"smiles": "C[C@@H](Oc1cc(-n2cnc3cc(-c4ccncc4)ccc32)sc1C(N)=O)c1ccccc1Cl", "note": "[GSK479719]", "%Inh": 0}
{"smiles": "O=C(Nc1cccc(Oc2ccc3nccn3n2)c1)Nc1cccc(C(F)(F)F)c1", "%Inh": 2}
